# Laboratory results: PubChem BioAssay (NCATS)
# Results filed as inconclusive are left out. Values without a mark were called inactive. Active and inactive are the calls of the source. Calls follow the shape of the dose curve; as a rule, active = well fitted cell-killing curve with a large enough effect; inconclusive = small, poorly fitted or top-dose-only effect, or effect the other way; inactive = no such curve, though single readings can be large or run the other way. Numbered stars: 1 amine (or outer) side, 2 acyl side, 3 side chain; on linkers, the order of the positions; unused ones are H or OH. Bridge positions count the residues as written; N and C are the ends. Square brackets hold non-standard residues; d marks the D form. Peptide text beside a SMILES is read from it. I, II: the chains in the order shown. Actinocin(9to1) = Cc1c2oc3c(C)ccc(C(=O)[*:1])c3nc-2c(C(=O)[*:2])c(N)c1=O; NMeV = CN[C@H](C(=O)O)C(C)C; Sar = CNCC(=O)O
# Assay: qHTS of pediatric cancer cell lines to identify multiple opportunities for drug repurposing: Confirmatory screen for MG 63 (6-TG R) cells (AID 1347119); also: nearly all actives have a fitted effect of over 55% in size
# Conditions: MG-63 (6-TG resistant) osteosarcoma viability; series mostly up to 45.9 µM; activity change, negative = cytotoxicity: at the top concentration
# Excerpt: Drug repurposing or repositioning has been offered as a strategy for drug development in oncology programs. This approach has special potential for childhood cancers and other rare or orphan diseases, where the expected return on new drug development has been a disincentive to pharmaceuticals.
# In this project we exploit the poly-pharmacology of drugs to discover new indications via phenotypic screening of a panel of 19 well-characterized cell lines derived from solid tumors seen in children and adolescents. The goal is to identify approved drugs with previously unrecognized anticancer properties that has the potential to reveal new mechanisms and biological processes involved in carcinogenesis or drug resistance. We employed a titration-based paradigm (quantitative high-throughput screening or qHTS), where all compounds were tested at multiple concentrations for their effect on cell viability. Concentration-response curves (CRCs) were derived directly from the primary screen, and both potency and efficacy values were used to identify compounds with robust bioactivity profiles. We screened the NIH Chemical Genomics Center (NCGC) Pharmaceutical Collection (NPC) and Mechanism Interrogation Plate (MIPE) small molecule collections of approved and investigational compounds against these cell lines; and measured metabolically active cells after 48 hours of compound treatment as a proxy for cell viability.
# Assay Submitter: Nathalia J. Martinez, National Center for Advancing Translational Sciences, National Institutes of Health, Rockville, MD, USA; email: natalia.martinez@nih.gov
# [1] Shen, M et al. Quantitative high-throughput phenotypic screening of pediatric cancer cell lines identifies multiple opportunities for drug repurposing. Oncotarget 2017 Dec 19;9(4):4758-4772. PMID 29435139.
# The cells were obtained from University of North Carolina (UNC), Pediatric Preclinical Testing Program (PPT), and Coriell Institute (CI).
# qHTS cell viability assay:
# Cells were assayed in growth media at a density of 500-1,000 cells/well. Five microliters of cells were dispensed into 1,536-well, white, solid-bottom, TC-treated plates (Greiner Bio One) using a multidrop dispenser and incubated at 37 degrees C, 5% CO2, under a humidified atmosphere for 5 hours. Twenty-three nanoliters of compounds and controls (neutral control DMSO or positive control bortezomib at final concentration of 2.3 µM) were subsequently transferred by Kalypsys pintool. For primary screens, the MIPE collection was tested at 11-point dilutions (final concentrations range from 0.78 nM to 46 µM) and the NPC collection at 8-point dilutions (final concentrations range from 0.59 nM to 46 µM). Compounds tested in follow-up screens were assayed at 11-point dilutions. Cells were incubated for 48 hours, followed by addition of 3 µL of CellTiter-Glo (Promega). After a 15 min incubation at room temperature, samples were analyzed for luminescence intensity using a ViewLux High-throughput CCD imager equipped with clear filters.
# Potency is read from the fitted curve at half-maximal effect.
SMILES,"activity change, negative = cytotoxicity",Potency
CC(=O)OCC(=O)[C@@]1(O)CC[C@H]2[C@@H]3CCC4=CC(=O)C=C[C@]4(C)[C@H]3[C@@H](O)C[C@@]21C,-3.53%,
C[C@]12C=CC(=O)C=C1CC[C@@H]1[C@@H]2[C@@H](O)C[C@@]2(C)[C@H]1CC[C@]2(O)C(=O)CO,6.8%,
CN(C)/N=N/c1nc[nH]c1C(N)=O,,369 nM (active)
COc1cc(C=C2CCC/C(=C\c3ccc(O)c(OC)c3)C2=O)ccc1O,,20800 nM (active)
CCCCCCC[N+](CC)(CC)CCCCc1ccc(Cl)cc1,,13100 nM (active)
C[n+]1c2cc(N)ccc2cc2ccc(N)cc21 (tested in a mixture with another compound),,14700 nM (active)
"Cc1c2oc3c(C)ccc(C(=O)N[C@@H]4C(=O)N[C@H](C(C)C)C(=O)N5CCC[C@H]5C(=O)N(C)CC(=O)N(C)[C@@H](C(C)C)C(=O)O[C@@H]4C)c3nc-2c(C(=O)N[C@@H]2C(=O)N[C@H](C(C)C)C(=O)N3CCC[C@H]3C(=O)N(C)CC(=O)N(C)[C@@H](C(C)C)C(=O)O[C@@H]2C)c(N)c1=O (I: T[dV]P[Sar][NMeV] / II: T[dV]P[Sar][NMeV]; ester I:1-I:C, II:1-II:C; linker I:N-II:N via Actinocin(9to1))",,32.9 nM (active)
CC(=O)O[C@]1(C(C)=O)CC[C@H]2[C@@H]3C[C@H](C)C4=CC(=O)CC[C@]4(C)[C@H]3CC[C@@]21C,-0.269%,
CCCCC(CC)CN=C(N)NC(N)=NCCCCCCN=C(N)NC(N)=NCC(CC)CCCC (stereo unspecified),,2930 nM (active)
OC[C@H]1O[C@@H](n2cnc3c(=S)nc[nH]c32)[C@H](O)[C@@H]1O,-17.1%,
CCC(C(=O)OCCN(CC)CC)c1ccccc1 (stereo unspecified),-16.9%,
NC(CO)(CO)CO,2.58%,
CC(=O)OCC(=O)[C@@]12OC(C)(C)O[C@@H]1C[C@H]1[C@@H]3C[C@H](F)C4=CC(=O)C=C[C@]4(C)[C@@]3(F)[C@@H](O)C[C@@]12C,-20%,
C[C@]12C=CC(=O)C=C1[C@@H](F)C[C@@H]1[C@@H]2[C@@H](O)C[C@@]2(C)[C@H]1CC[C@]2(O)C(=O)CO,-10.8%,
C=C1C[C@H]2[C@@H]3C=C(C)C4=CC(=O)CC[C@]4(C)[C@H]3CC[C@]2(C)[C@@]1(OC(C)=O)C(C)=O,-1.4%,
Oc1ccc(O)cc1,-26.9%,
CCOc1ccc2nc3cc(N)ccc3c(N)c2c1,-13.8%,
C[C@H]1C[C@H]2[C@@H]3CCC4=CC(=O)C=C[C@]4(C)[C@@]3(Cl)[C@@H](O)C[C@]2(C)[C@@]1(O)C(=O)CO,-4.56%,
C[C@]12CCC(=O)C=C1CC[C@H]1[C@@H]3CC[C@](O)(C(=O)CO)[C@@]3(C)C[C@H](O)[C@@]12F,-5.05%,
COCc1c(C(C)C)nc(C(C)C)c(/C=C/[C@@H](O)C[C@@H](O)CC(=O)O)c1-c1ccc(F)cc1,,36.9 nM (active)
CC(C)(C(=O)c1cccnc1)c1cccnc1,6.18%,
CC(=O)Oc1ccc(C(c2ccc(OC(C)=O)cc2)c2ccccn2)cc1,,1170 nM (active)
C[C@@H]1CN(CCCn2c3ccccc3c3ccccc32)C[C@H](C)N1,-33.2%,
COc1cccc2c1C(=O)c1c(O)c3c(c(O)c1C2=O)C[C@@](O)(C(=O)CO)C[C@@H]3O[C@H]1C[C@H](N)[C@H](O)[C@H](C)O1,,5850 nM (active)
CC1(C)O[C@@H]2C[C@H]3[C@@H]4C[C@H](F)C5=CC(=O)CC[C@]5(C)[C@H]4[C@@H](O)C[C@]3(C)[C@]2(C(=O)CO)O1,10.9%,
O=C(CCCN1CCC(O)(c2ccc(Br)cc2)CC1)c1ccc(F)cc1,-13.2%,
